Results taken from the supplement of paper PMC8387472.

How the values were obtained:
Details in all cases: mESC; 2uM; 72 h treatment, harvest day 5
[1] = compound: O=c1cc(N2CCOCC2)oc2c(-c3ccc4c(c3)OCCO4)csc12; experiment: fraction of edited reads among all mapped reads; higher = more Cas9 editing
Mercaptopurine (6-MP) = compound: S=c1[nH]cnc2nc[nH]c12 [Mercaptopurine (6-MP)]; experiment: as above
[2] = compound: S=c1nc[nH]c2nc[nH]c12 [6-Mercaptopurine (6-MP) Monohydrate]; experiment: as above
[3] = compound: CC(=O)O/N=C1\C(=O)N(Cc2cc(Cl)ccc2Cl)c2ccc(Cl)cc21; experiment: fraction of microhomology deletions among edited reads; higher = more MH deletions
[4] = compound: CC(C)(C#N)c1ccc(N2C(=O)OCc3cnc4ccc(-c5cnc6ccccc6c5)cc4c32)cc1; experiment: as above
[5] = compound: CCCCOc1c(C(=O)c2c(F)cc(C)cc2F)c[nH]c2nncc1-2; experiment: as above
[6] = compound: CCN1CCN(CC(=O)Nc2ccc(-c3cccc4c(=O)cc(N5CCOCC5)oc34)c3sc4ccccc4c23)CC1; experiment: as above
[7] = compound: CCc1c2c(nc3ccc(OC(=O)N4CCC(N5CCCCC5)CC4)cc13)-c1cc3c(c(=O)n1C2)COC(=O)[C@]3(O)CC [Irinotecan HCl Trihydrate]; experiment: as above
[8] = compound: CCn1c(=O)c(-c2ccc(Cl)cc2Cl)cc2cnc(Nc3ccc(N4CCNCC4)c(F)c3)nc21; experiment: as above
[9] = compound: CNc1ccc([N+](=O)[O-])c(Nc2ccc3[nH]ncc3c2)n1; experiment: as above

Row | Target | fraction of edited reads among all mapped reads [1] | fraction of edited reads among all mapped reads (Mercaptopurine (6-MP)) | fraction of edited reads among all mapped reads [2] | fraction of microhomology deletions among edited reads [3] | fraction of microhomology deletions among edited reads [4] | fraction of microhomology deletions among edited reads [5] | fraction of microhomology deletions among edited reads [6] | fraction of microhomology deletions among edited reads [7] | fraction of microhomology deletions among edited reads [8] | fraction of microhomology deletions among edited reads [9]
1 | 35.0 (DMSO control at this site: 1-bp insertion 0.01, MH deletion 0.72, edited 0.098) CCACTTTTAGAGAGGGTGAAAATCATCAGTTATCATCAGGGCAACAAATTGCTTTCTCCTA | 0.0645 | 0.127 | 0.0862 | 0.754 | 0.761 | 0.781 | 0.788 | 0.732 | 0.729 | 0.732
2 | 33.0 (DMSO control at this site: 1-bp insertion 0.008, MH deletion 0.771, edited 0.112) CATTAAGAGCAGCTGCCGGCCCCCAAGTGGACAGAGCTGGCCCTGCTGATTCAACAGTGCA | 0.0578 | 0.144 | 0.0975 | 0.714 | 0.71 | 0.717 | 0.76 | 0.741 | 0.716 | 0.727
3 | 8.0 GCATGCGTGTTTTGGGACAATGTAGTATACATTTGGGAGGCTCTCAGCTTTTCCCAATAAA |  |  | 0.017 | 0.107 | 0.0584 | 0.0574 |  |  |  | 
4 | 40.0 (DMSO control at this site: 1-bp insertion 0.072, MH deletion 0.192, edited 0.189) GCGAATCAACTGTTCAACAACAGCAGCAGCCACCTGGAGGACTACAGTGGCCTGTCCGTGT | 0.107 | 0.24 | 0.175 | 0.2 | 0.177 | 0.179 | 0.26 | 0.196 | 0.21 | 0.184
5 | 7.0 (DMSO control at this site: 1-bp insertion 0.128, MH deletion 0.374, edited 0.098) TACTCAACCGAGACCTACGCGAACCGAAATCGTATGCCGGTGCGCAAGCAGGGCTGGCGTC | 0.067 |  | 0.0891 | 0.489 | 0.456 | 0.404 | 0.477 | 0.484 | 0.417 | 0.442
6 | 43.0 (DMSO control at this site: 1-bp insertion 0.134, MH deletion 0.714, edited 0.104) AGTTTAACTTACTCCGGCCAAAAAAGAACTGCACCTCTGGAGCGGGTTAGTGGTGGTGGTA | 0.0695 | 0.165 | 0.114 | 0.72 | 0.687 | 0.69 | 0.711 | 0.676 | 0.77 | 0.703
7 | 20.0 (DMSO control at this site: 1-bp insertion 0.349, MH deletion 0.138, edited 0.084) TACAGGTGTAGACTGGTTACGTGGCTGCGGAATTGACTGGTTACGTGGCTGCGGAATTTTG | 0.0465 | 0.111 | 0.082 | 0.235 | 0.239 | 0.174 | 0.285 | 0.222 | 0.12 | 0.136
8 | 42.0 (DMSO control at this site: 1-bp insertion 0.145, MH deletion 0.655, edited 0.132) GGGCTAAACCTATGAGCACAGTAGAACTAAGGGTGGGTGGTGTAGCTAAAGAACTTGACCA | 0.0994 | 0.171 | 0.109 | 0.699 | 0.678 | 0.696 | 0.734 | 0.672 | 0.706 | 0.633
9 | 23.0 AGAACAAAGCGCTCATATAACGATATGGGGGGTTATGGGGGGTTGAATTGCTTCAGCACGA |  |  |  |  |  |  |  |  |  | 0.88
10 | 5.0 (DMSO control at this site: 1-bp insertion 0.214, MH deletion 0.567, edited 0.105) CGCTGACCCGAGACCTACGCGAACCGAAATCGGCGACCGGTGCGCAAGCAGGGCTGGCGTC | 0.0695 | 0.151 | 0.0997 | 0.593 | 0.605 | 0.588 | 0.705 | 0.563 | 0.617 | 0.552
11 | 18.0 (DMSO control at this site: 1-bp insertion 0.114, MH deletion 0.789, edited 0.094) GCGCAAGTGCATAAGTTTTTCTTAAGGCGTGCCTTTAAGGCGTGCCTTTGTCGGTCCTGGA | 0.0717 | 0.112 | 0.0789 | 0.794 | 0.798 | 0.787 | 0.866 | 0.789 | 0.794 | 0.793
12 | 2.0 (DMSO control at this site: 1-bp insertion 0.364, MH deletion 0.356, edited 0.125) GGTGCCCCCGAGACCTACGCGAACCGAAATCGATGTCCGGTGCGCAAGCAGGGCTGGCGTC | 0.0694 | 0.166 | 0.112 | 0.422 | 0.343 | 0.375 | 0.513 | 0.414 | 0.384 | 0.345
13 | 38.0 (DMSO control at this site: 1-bp insertion 0.063, MH deletion 0.487, edited 0.17) GGGCTGGGTGCTAAAATGAGGAGCTCCAAGAAGACTGAGGTGAACCTGGAGGCCCCTGAGC | 0.0925 | 0.193 | 0.157 | 0.497 | 0.485 | 0.505 | 0.546 | 0.488 | 0.513 | 0.501
14 | 26.0 (DMSO control at this site: 1-bp insertion 0.518, MH deletion 0.262, edited 0.026) AGGGCGCGCCCCACGCACTCTGCGGCAAGTCCCTCTGCGGCAAGTCCTCGGCCCGGAAGAC | 0.0106 | 0.04 | 0.0282 | 0.289 | 0.324 | 0.27 | 0.54 | 0.29 | 0.331 | 0.256
15 | 46.0 TTAAGAGCAATGTTCACGCAACTTGAAATTATATCTGTGGTCTTCAAATTGTCTTTTGTCA |  |  | 0.0652 |  | 0.597 | 0.422 |  |  |  | 0.376
16 | 4.0 (DMSO control at this site: 1-bp insertion 0.146, MH deletion 0.523, edited 0.125) ACGCCTTAGTGCACGAGTGACGGGATAATGTGGTCTCAGGTAATTGATAGGCTTCCAACTT | 0.0874 | 0.174 | 0.122 | 0.582 | 0.526 | 0.507 | 0.635 | 0.564 | 0.591 | 0.527
17 | 30.0 (DMSO control at this site: 1-bp insertion 0.074, MH deletion 0.67, edited 0.142) GAGCTGGCATGAGTATTTGTGCCACATGGCTCCCACATGGCTCCACATGCAAGTTTGAAAC | 0.0819 | 0.165 | 0.115 | 0.699 | 0.725 | 0.723 | 0.761 | 0.727 | 0.708 | 0.699
18 | 28.0 (DMSO control at this site: 1-bp insertion 0.035, MH deletion 0.77, edited 0.142) TGGTTCTTCCTTTGTAGAGAGTGTTCATCTGGGAATCTGGGACTTGGATGAGACAATCATT | 0.0926 | 0.18 | 0.117 | 0.789 | 0.793 | 0.767 | 0.818 | 0.763 | 0.774 | 0.774
19 | 3.0 (DMSO control at this site: 1-bp insertion 0.109, MH deletion 0.149, edited 0.09) TGCTAGCGCCCCCACAAAGCGGACCAGCCAGCACTATAGGGAATAAGGCCAACTTGCACCC | 0.0464 | 0.123 | 0.0926 | 0.225 | 0.161 | 0.199 | 0.266 | 0.222 | 0.226 | 0.188
20 | 34.0 (DMSO control at this site: 1-bp insertion 0.184, MH deletion 0.385, edited 0.103) ATTATAGGACCCTGAGGGAGCAGAGATGTGGGAATGGGGGCCGAGCCAATTGTGATGTAAG | 0.0512 | 0.114 | 0.0949 | 0.51 | 0.538 | 0.496 | 0.585 | 0.527 | 0.53 | 0.524
